# HSF1 inhib: HSF1 inhibition | activity change, negative = inhibition, % at 7.5 µM (by protocol) | AID 2098 | actives 0.77% (n = 300,000) | NIH3T3-HGL HSE-luciferase, MG132-induced, luminescence 8 h; active compounds read low;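 active = more than half of replicate wells show activity change below -50%, luminescence cut by over half; inconclusive = some wells, but at most half, below -50%; inactive = no replicate well below -50%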;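 also: luciferase reports HSF-1 transcriptional activity via heat shock element; 0% = median of DMSO wells and -100% = zero luminescence signal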
# HSF-1 act: increases HSF-1 driven luciferase reporter signal. NIH3T3-HGL HSF-1 luciferase reporter, MG132, 8 h; 100% = twice DMSO control signal. actives 1.7% (n = 300,000). AID 504408. activation, % at 9 µM;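 active = mean replicate activation of at least 50% with a set share of replicates each reaching 50%; inconclusive = only one of those two conditions met; inactive = mean below 50% and too few replicates reaching it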;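 also: 0% = median of the neutral control wells and 100% = twice that signal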
# esBAF inh: blocks esBAF chromatin remodeling in mouse ES cells; actives 2% (n = 350,000); AID 602393; reporter increase, % at 12.5 µM; Bmi1-luciferase knock-in reporter, 24 h; 100% = twice the neutral-well signal; in the data active = activation above about 40%; inconclusive = no clear call, values can overlap the other calls;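 also: 0% = median of the plate's neutral control wells and 100% = double that signal; a rise in the Bmi1 reporter signal indicates esBAF inhibition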
# MITF TRPM1 HTS: activators of MITF-driven TRPM1 promoter activity in SK-MEL-5 cells; activation, % at 12.5 µM; actives 0.75% (n = 300,000); AID 588334; SK-MEL-5 TRPM1-promoter luciferase, 24 h; % of positive control, neutral wells = 0;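 active = mean activation of at least 80% with every replicate also reaching 80%; inconclusive = mean reaches 80% but some replicate falls short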;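 also: 0% = neutral control wells and 100% = parthenolide positive control wells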
# Wnt act: activators of Wnt/beta-catenin signaling | Wnt/beta-catenin reporter cell assay, activator, plate reader | activation, % at 9.35 µM | actives 1.2% (n = 300,000); in the data active = activation above about 30%, passing the limit was not always enough; inconclusive = no clear call, values can overlap the other calls;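 also: 0% = neutral control wells and 100% = positive control wells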
# SMARCA2 act: activators of SMARCA2 function | MG213 cells, MMTV-luciferase reporter, dexamethasone, overnight | activation, % at 9.1 µM | actives 1% (n = 370,000); in the data active = activation above about 7.8%;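 also: 0% = vehicle wells and 100% = reference activator wells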
# SMARCA2 act conf: confirmation of SMARCA2 (BRM) function activators. actives 30% (n = 3,500). activation, % at 9.1 µM. MG213 cells, MMTV-luciferase with dexamethasone, luminescence, overnight; MG213 cells expressing E1A, Rb sequestered; DMSO wells 0%, reference activator 100%. shares compounds with SMARCA2 act;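 active = activation above its plate's cutoff, the mean activation of tested wells plus 3 SD, cut at about 7.9% in these data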
# GAL4-VP16 Luc: counter-screen for SMARCA2 activators: GAL4-VP16 luciferase reporter activation; activation, % at 9.1 µM; AID 686939; actives 41% (n = 3,500); HEK293 GAL4-VP16 pG5luc reporter, luciferase luminescence; scaled: DMSO wells 0%, SAHA wells 100%; shares compounds with SMARCA2 act;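 active = activation above the solvent-only control well mean plus 3 SD, averaged across control plates, cut at about 5.2% in these data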
# Numbers without * were called inactive; u = inconclusive; x = no result shown. A selection: hits, their analogues and other compounds. The true share with any hit is near 4.3%.
SMILES,HSF1 inhib,HSF-1 act,esBAF inh,MITF TRPM1 HTS,Wnt act,SMARCA2 act,SMARCA2 act conf,GAL4-VP16 Luc
C[C@H]1CN([C@@H](C)CO)C(=O)c2cccc(NC(=O)c3ccc(-c4nccs4)cc3)c2O[C@H]1CN(C)S(=O)(=O)c1cccs1,x,x,6,x,x,x,x,x
COC(=O)Cc1nnc(Nc2cccc(C)c2)c2ccccc12,-13,-16,0,-12,-1,-5,x,x
COCCn1c(/C=C/c2ccccc2)nc2ccccc21,18,18,37*,97*,13,9.2*,7,13*
Fc1ccc(-c2n[nH]c(=S)n2N=Cc2cccc(OCc3ccccc3)c2)cc1,x,x,x,x,x,9.9*,4,1
O=C(NCc1ccccn1)Nc1cccc([N+](=O)[O-])c1,11,7,-5,15,1,-1,x,x
C/C(=N\NC(=O)c1nn(C)cc1Cl)c1ccncc1,6,6,x,0,3,9.5*,0,-1
Cc1cnc(NC(=O)Nc2ccc(Cl)cc2)s1,343,274*,x,u,-24,12*,8.3*,11*
COc1cc(/C=C2\Oc3cc(O)ccc3C2=O)ccc1O,17,14,46*,78,4,10*,18*,10*
O=C(C[C@H]1CC[C@H](NC(=O)c2ccccc2)[C@@H](CO)O1)NCc1ccncn1,x,x,1,x,x,x,x,x
CC1CCc2c(sc(NC(=O)COC(=O)C3CCCO3)c2C#N)C1 (stereo unspecified),1,-8,x,20,2,-3,x,x
Cc1ccc(C(=O)/C=C2\NCCNC2=O)cc1,19,49,x,34,x,12*,12*,15*
C[C@H]1CN([C@@H](C)CO)C(=O)c2cc(NC(=O)c3ccncc3)ccc2O[C@@H]1CN(C)Cc1ccc(C(=O)O)cc1,x,x,2,x,x,x,x,x
O=C(Cc1cccc(F)c1)Nc1ccc2c(c1)CCC2,0,9,34,40,-2,1,x,x
C[C@H](CO)N1C[C@H](C)[C@H](CN(C)C(=O)Nc2ccccc2)Oc2ccc(NC(=O)C3CCCCC3)cc2C1=O,x,x,-9,x,x,x,x,x
C[C@@H]1CN([C@@H](C)CO)C(=O)c2cc(C#CCN(C)C)cnc2O[C@H]1CN(C)C(=O)c1ccc2c(c1)OCO2,x,x,-1,x,x,x,x,x
COc1ccc(NC(=O)n2nc(OC(=O)c3cccs3)cc2N)cc1,12,7,u,23,18,9.1*,3,2
C[C@@H]1CN([C@@H](C)CO)C(=O)Cc2cc(NC(=O)Nc3cccc4ccccc34)ccc2O[C@H]1CN(C)S(C)(=O)=O,x,x,0,x,x,x,x,x
O=C(Nc1ccccc1)c1cc2ccccc2c(=O)s1,-20,-20,x,77,x,1,x,x
O=C(CSc1nccn1Cc1ccco1)Nc1ccc(F)cc1,-1,11,16,17,-3,-1,x,x
CCN1CCN(c2nc(N(C)c3ccccc3)nc(N)c2[N+](=O)[O-])CC1,-3,3,-2,17,2,-4,x,x
Cn1c(/C=C/c2ccccc2)nc2ccccc21,-21,-5,x,-49,-4,8.9*,5,7.8*
CC(C)CN1C(=O)c2ccc(NC(=O)c3ccco3)cc2C1=O,15,21,x,36,13,-3,x,x
CCOC(=O)C1CCN(C(C(=O)Nc2ccc3c(c2)OCCO3)c2ccccc2)CC1 (stereo unspecified),8,17,-4,-4,x,-2,x,x
Cc1ccc2oc(C(=O)Nc3cc(C)on3)c(C)c2c1,x,x,37,21,43*,9.4*,8.2*,8.0*
CC(C)NC(=O)N1C[C@@H]2[C@H](c3ccccc31)[C@H](CO)N2C(=O)c1ccc(F)cc1,x,x,-5,x,x,x,x,x
SMILES,HSF1 inhib,HSF-1 act,esBAF inh,MITF TRPM1 HTS,Wnt act,SMARCA2 act,SMARCA2 act conf,GAL4-VP16 Luc
Cc1cccc(N=NC(=S)NNc2cccc(C)c2)c1,x,x,52*,39,-3,8.7*,3,9.1*
Cc1ccccc1CCN(C(=O)CN1C(=O)c2ccccc2S1(=O)=O)C(C(=O)NCC1CCCO1)c1ccncc1 (stereo unspecified),-12,3,x,1,-1,9.0*,-1,1
Cc1ccc(NCCC(=O)c2cccs2)cc1,17,13,64*,72,0,11*,7,14*
C[C@@H]1CN([C@@H](C)CO)C(=O)c2cccc(NC(=O)NC3CCCCC3)c2O[C@@H]1CN(C)Cc1ccc2c(c1)OCO2,x,x,-7,x,x,x,x,x
O=C(Nc1ccc(F)cc1)C(CCc1ccccc1)N1CCN(C(=O)c2ccco2)CC1 (stereo unspecified),x,x,x,x,-4,8.7*,1,-1
COc1ccc(-c2ccc([C@H]3[C@H](C#N)N(C(=O)C4CCC4)[C@H]3CO)cc2)cc1,x,x,7,x,x,x,x,x
O=C(COC(=O)CC1CCCC1)Nc1cc2c(cc1Cl)C(=O)c1ccccc1C2=O,24,20,50*,29,39*,8.1*,8.6*,14*
CCn1cc(C(=O)N2CCCC(N3CCN(c4ccccc4C)CC3)C2)cn1 (stereo unspecified),5,12,-6,3,-1,12*,-4,1
CCOc1ccccc1OCCn1nnc2ccccc21,-4,1,8,11,5,-3,x,x
COc1ccc(S(=O)(=O)N[C@@H]2C=C[C@H](CC(=O)N3CCN(c4ccccc4)CC3)O[C@@H]2CO)cc1,x,x,8,x,x,x,x,x
O=c1cnnc(SCCc2ccccc2)[nH]1,-2,8,5,1,-2,8.2*,-1,1
CCCNC(=O)C[C@H]1CC[C@@H]2[C@@H](COc3ccc(NC(=O)Cc4ccccc4)cc3C(=O)N2C)O1,x,x,7,x,x,x,x,x
c1ccc(-c2nnc(-c3ccco3)o2)cc1,25,39,40,x,x,8.4*,7,9.0*
Cc1ccc(C(=O)CCC(=O)OCC(=O)NNC(=O)c2ccc([N+](=O)[O-])cc2)cc1,x,x,-4,4,-2,9.3*,0,1
CCOC(=O)CSc1nc(C)c(C(C)=O)cc1C#N,-3,-2,7,x,19,8.2*,2,0
COc1ccc(-c2cn3cccc(C)c3n2)cc1Br,41,62*,99*,50,35*,10*,7,14*
C[C@@H]1CCCCO[C@@H](CN(C)Cc2ccc3c(c2)OCO3)[C@H](C)CN([C@@H](C)CO)C(=O)c2cc(NC(=O)Nc3ccc(C(F)(F)F)cc3)ccc2O1,x,x,-3,x,x,x,x,x
c1ccc2c(c1)oc1c(Nc3ccc4c(c3)OCCO4)ncnc12,21,47,28,37,-2,4,x,x
Cc1ccc(C(=O)NC2CCc3ccccc3C2=O)cc1 (stereo unspecified),33,49,23,45,16,4,x,x

# Source: PubChem (several laboratories)
